The structures appear in SMILES notation.

Test systems include FYN; GAK; GRK1; GRK4; GRK7; GSK3A; GSK3B; HCK; HIPK1; HIPK2; HIPK3; HIPK4; HPK1; HUNK; ICK; IGF1R.
Common to all, as to conditions: concentration: 1 μM, replicates: in singlicate; n = 1
A further test relates to T1, GCN2(Kin.Dom.2,S808G).
T1 construct: gene EIF2AK4

In another test the test system is T2, GRK2.
T2 construct: gene ADRBK1

Another test deals with T3, GRK3.
T3 construct: gene ADRBK2

For a further test, the system named is T4, HASPIN.
T4 construct: gene GSG2
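Also: KINOMEscan kinase panel screen.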

As to `Cc1ccc(NC(=O)c2ccc(Cl)c(Cl)c2)cc1-c1ccc(C(=O)Nc2ccncc2)cc1` [GSK1398460], the “%Inh” value is recorded as 31% in the test with FYN; 45% in the test with GAK; 8% with GCN2(Kin.Dom.2,S808G); 0% in the test on GRK1; 0% in the test on GRK2; 24% with GRK3. For the same molecule, the “%Inh” value is 4% with GRK4; 0% with GRK7; 6% with GSK3A; 15% in the test with GSK3B; 0% in the test with HASPIN; 9% in the test on HCK. Also, the “%Inh” value in the test on HIPK1 came to 0%; in the test on HIPK2, 0%; in the test with HIPK3, 17%; in the test on HIPK4, 0%; in the test on HPK1, 40%; with HUNK it was 25%. In addition, the “%Inh” value in the test with ICK was 0%; in the test with IGF1R, 19%.

On to `CC(C)(C)c1ccc(C(=O)Nc2cn3cc(-n4ccnc4)ccc3n2)cc1`, for which the “%Inh” value amounted to 21% in the test with FYN; 0% with GAK; 27% with GCN2(Kin.Dom.2,S808G); 42% with GRK1; 51% with GRK2; 0% with GRK3. Also, the “%Inh” value in the test on GRK4 is 12%; in the test on GRK7, 21%; with GSK3A it was 2%; in the test with GSK3B it was 14%; with HASPIN, 7%; in the test on HCK it was 18%. The “%Inh” value in the test with HIPK1 amounted to 32%; with HIPK2, 28%; in the test on HIPK3, 12%; in the test with HIPK4 it was 21%; in the test on HPK1 it was 0%; in the test on HUNK it was 0%. For the same molecule, the “%Inh” value in the test on ICK and with IGF1R was 0% in each case.

`CC(C)NCC(Cc1ccccc1)NC(=O)c1cc(Br)c(-c2ccnc3[nH]ccc23)s1.Cl.Cl` (stereo not shown) [GSK1383281]: the “%Inh” value worked out at 2% in the test on FYN; 51% in the test on GAK; 33% in the test on GCN2(Kin.Dom.2,S808G); 72% in the test on GRK1; 79% in the test with GRK2; 87% with GRK3. Moreover, the “%Inh” value stood at 0% with GRK4; 91.5% in the test on GRK7; 7% in the test with GSK3A; 0% with GSK3B; 89% in the test on HASPIN; 0% in the test on HCK. Moreover, the “%Inh” value worked out at 30% with HIPK1; 0% in the test on HIPK2; 35% with HIPK3; 91.6% in the test on HIPK4; 44% with HPK1; 0% in the test on HUNK. The figures for the “%Inh” value with ICK and in the test with IGF1R were 11% and 4%, respectively.

With `Cc1ccc(NC(=O)c2cccc(N3CCCCC3)c2)cc1-c1ccc(C(=O)NCC2CC2)cc1` [GSK1917008], the “%Inh” value is listed as 15% with FYN; 11% in the test with GAK; 15% in the test on GCN2(Kin.Dom.2,S808G); 3% in the test on GRK1; 6% in the test on GRK2; 27% in the test with GRK3. In addition, the “%Inh” value in the test on GRK4 is given as 10%; in the test with GRK7 it was 0%; in the test on GSK3A, 27%; with GSK3B, 10%; in the test with HASPIN it was 0%; in the test with HCK, 0%. Besides, the “%Inh” value was 0% in the test on HIPK1; 0% in the test with HIPK2; 14% in the test with HIPK3; 17% in the test on HIPK4; 38% in the test with HPK1; 0% in the test on HUNK. In addition, the “%Inh” value came out at 23% in the test on ICK and 9% with IGF1R.

Take `COC(=O)Nc1nc2ccc(Oc3ccc(NC(=O)Nc4cc(C(F)(F)F)ccc4F)cc3)cc2[nH]1.Cl` [GW654607]: the “%Inh” value with FYN is given as 54%; with GAK, 0%; in the test with GCN2(Kin.Dom.2,S808G), 6%; in the test on GRK1, 0%; in the test with GRK2 it was 0%; in the test on GRK3 it was 0%. The “%Inh” value with GRK4 is 11%; with GRK7, 0%; with GSK3A, 4%; in the test on GSK3B it was 9%; in the test on HASPIN it was 12%; in the test with HCK, 51%. The “%Inh” value with HIPK1 is on record as 8%; in the test with HIPK2, 0%; in the test on HIPK3, 10%; in the test with HIPK4, 92%; in the test with HPK1, 57%; in the test on HUNK, 8%. Moreover, the “%Inh” value in the test with ICK was 11%; in the test with IGF1R it was 2%.

With `CS(=O)(=O)c1cccc(CNc2nc(Nc3ccc4c(c3)CCC(=O)N4)ncc2C(F)(F)F)c1`, the “%Inh” value is on record as 10% in the test with FYN; 16% with GAK; 0% in the test with GCN2(Kin.Dom.2,S808G); 24% in the test on GRK1; 0% with GRK2; 0% with GRK3. Moreover, the “%Inh” value is 0% with GRK4; 0% with GRK7; 55% in the test with GSK3A; 0% in the test on GSK3B; 0% in the test with HASPIN; 0% in the test on HCK. Also, the “%Inh” value in the test on HIPK1 is given as 31%; in the test on HIPK2, 3%; in the test with HIPK3, 0%; with HIPK4, 22%; in the test with HPK1, 41%; in the test on HUNK, 0%. Further, the figures for the “%Inh” value with ICK and in the test with IGF1R were 0% and 5%, respectively.

Regarding `Cl.N#CCc1ccc(Nc2nccc(Nc3ccc(Oc4ccccc4)cc3)n2)cc1` [GW639905], the “%Inh” value is reported as 74% in the test on FYN; 31% with GAK; 36% with GCN2(Kin.Dom.2,S808G); 0% in the test with GRK1; 0% with GRK2; 45% in the test on GRK3. The “%Inh” value was found to be 0% in the test with GRK4; 0% in the test on GRK7; 0% in the test with GSK3A; 8% in the test with GSK3B; 0% with HASPIN; 94.7% in the test with HCK. Also, the “%Inh” value in the test with HIPK1 stood at 0%; in the test with HIPK2, 0%; in the test with HIPK3, 14%; with HIPK4, 0%; in the test on HPK1 it was 36%; in the test with HUNK it was 0%. The “%Inh” value in the test on ICK and in the test on IGF1R was 0% in each case.

In the case of `CN(C)c1ncnc2nc[nH]c12` [SKF-31736], the “%Inh” value in the test with FYN was 0%; with GAK, 0%; with GCN2(Kin.Dom.2,S808G), 0%; in the test with GRK1 it was 43%; in the test on GRK2, 0%; in the test on GRK3, 0%. Besides, the “%Inh” value with GRK4 was found to be 38%; in the test on GRK7, 0%; in the test on GSK3A, 1%; in the test with GSK3B it was 28%; in the test on HASPIN, 0%; in the test on HCK, 3%. For the same molecule, the “%Inh” value in the test with HIPK1 was determined as 23%; in the test on HIPK2, 12%; in the test with HIPK3, 15%; with HIPK4, 0%; with HPK1, 0%; in the test with HUNK, 0%. Also, the “%Inh” value with ICK and with IGF1R was 0% in each case.

(Values after paper PMC5540273 (PLoS ONE, 2017).)
